Data: the OligoGym collection
Note: reference of the scale not given here.

Each sequence was assayed against NRN1 (assay: pooled miR-30 sensor sort-seq; sequence = guide strand). Details: shRNA.
Sequence TCTTGATGTTCGTCTTGTCGTC has a sensor-assay potency score (higher = more potent) of -0.712.
TTGATGTTCGTCTTGTCGTCCA showed a sensor-assay potency score (higher = more potent) of 0.18.
TTGAAGACCGCATCGCACTTGC showed a sensor-assay potency score (higher = more potent) of 0.325.
In the case of TTCTTTTCTCAGTTTATCCCAC, the sensor-assay potency score (higher = more potent) is reported as -0.535.
In the case of TCAGTGAAATATATCTGCCGTT, the sensor-assay potency score (higher = more potent) is reported as -1.
In the case of TTGTCGTCCAGGCCCTGCGGGT, the sensor-assay potency score (higher = more potent) is reported as -1.62.
With ATCAGTGAAATATATCTGCCGT the sensor-assay potency score (higher = more potent) was -0.0404.
TTCGTCTTGTCGTCCAGGCCCT showed a sensor-assay potency score (higher = more potent) of -0.542.
For TGATGTTCGTCTTGTCGTCCAG, the sensor-assay potency score (higher = more potent) was -0.489.
For TTGGATGTTGAGGTTTTTGGAT, the sensor-assay potency score (higher = more potent) was -0.637.
TCGTCTTGTCGTCCAGGCCCTG gave a sensor-assay potency score (higher = more potent) of -1.79.
TTATCCCACATATCTTTCGCCC showed a sensor-assay potency score (higher = more potent) of -1.13.

These sequences were tested against NRTN in the same assay as above. Details: shRNA.
TCCTCGTAGGCCGTCGGGCGGC gave a sensor-assay potency score (higher = more potent) of -1.9.
With TAGCGGAACAGCACCGTCTCGT the sensor-assay potency score (higher = more potent) was -0.209.
ATGGACAGCACGGAGCTGCAGA was tested, and the sensor-assay potency score (higher = more potent) was -1.37.
In the case of AACAGCACCGTCTCGTCGGACG, the sensor-assay potency score (higher = more potent) is reported as -1.59.
For TGGCGCAGTCGTCGCAGCCCGA, the sensor-assay potency score (higher = more potent) was -1.96.
Sequence TCGTCCTCGTAGGCCGTCGGGC has a sensor-assay potency score (higher = more potent) of -1.36.
TCTCAGTACAGTTATCGCGAGA was tested, and the sensor-assay potency score (higher = more potent) was -1.15.
In the case of TGCACCGTGTGGTAGCGGCTGT, the sensor-assay potency score (higher = more potent) is reported as -1.01.
Work on TCGTCGCAGCCCGAGGTCGTAG yielded a sensor-assay potency score (higher = more potent) of -1.65.
TATCTCAGTACAGTTATCGCGA was tested, and the sensor-assay potency score (higher = more potent) was 0.0428.

What follows are sequences tested against NRXN1 in the same assay as above. Details: shRNA.
Work on TTTTGAGACAAGTCGTAGCAGA yielded a sensor-assay potency score (higher = more potent) of -0.143.
ATTGTTGCAAGCACACACCTTG gave a sensor-assay potency score (higher = more potent) of -0.22.
With TAGAATTAATCCATCTAGGGAT the sensor-assay potency score (higher = more potent) was -0.432.
TAAGTTTATATTATGTCTCAGA gave a sensor-assay potency score (higher = more potent) of -0.557.
With TAAAGATATATGTCGTCCCAGG the sensor-assay potency score (higher = more potent) was -1.02.
Work on TATTTTTATATACAACCTCTTT yielded a sensor-assay potency score (higher = more potent) of -1.15.
TTGAACTTCAGCCATTTGCCGG gave a sensor-assay potency score (higher = more potent) of -0.927.
TTTGTGTCAATCTTTACAGTGT was tested, and the sensor-assay potency score (higher = more potent) was 0.163.
With TATCATTGAGGTTATAGCCAGC the sensor-assay potency score (higher = more potent) was -0.792.
With TTTCTTTAGCTACTCCTCCTAT the sensor-assay potency score (higher = more potent) was -0.523.
TATTTCTATACAAGTGTCCATT was tested, and the sensor-assay potency score (higher = more potent) was -1.16.
Work on AAGATTGACATAATCAGCCGAT yielded a sensor-assay potency score (higher = more potent) of 0.46.

These sequences were tested against NT5C3L in the same assay as above. Details: shRNA.
TTGCATTGGACTCTCTAACCAC was tested, and the sensor-assay potency score (higher = more potent) was -0.0742.
TATCTGAAACTTCTGAATCTTC gave a sensor-assay potency score (higher = more potent) of -0.418.
With TAGCCCGTTGACCACATCCAGA the sensor-assay potency score (higher = more potent) was -1.7.
In the case of AAACTTCTGAATCTTCTGCTGA, the sensor-assay potency score (higher = more potent) is reported as -0.000526.
Work on ATTGGACTCTCTAACCACCTGG yielded a sensor-assay potency score (higher = more potent) of 0.547.
TGGAACACTTTCATCTGTCGGA gave a sensor-assay potency score (higher = more potent) of -0.0202.
